TIM10 inh: TIM10 yeast growth inhibition; inhibition, % at 10 µM; S. cerevisiae TIM10 strain growth, BacTiter-Glo luminescence, 24 h; AID 463195; 330,000 tested, 1.4% active;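 active = inhibition of 40% or more at the single tested concentration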;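 also: wild-type TIM10 isogenic control strain grown at permissive 25 °C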
tim23-1 inh: tim23-1 yeast growth inhibition. S. cerevisiae tim23-1 growth, BacTiter-Glo luminescence, 24 h. inhibition, % at 20 µM. 330,000 tested, 1.3% active. AID 463212;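 active = growth inhibition of the mutant yeast at or above 50%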;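 also: temperature-sensitive mutant grown at 25 °C; plate controls were DMSO-treated mutant yeast for no effect and medium wells lacking yeast for full effect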
V-ATPase pHluor: regulators of yeast V-ATPase proton transport. S. cerevisiae, pHLuorin cytosolic pH fluorescence. response, % at 10 µM. 350,000 tested, 0.37% active. AID 504577; in the data active = response mostly above about 7.3%, no sharp cut-off; inactive = mostly below about 5.4%; also: actives read high
tim10-1 inh: tim10-1 yeast growth inhibition | S. cerevisiae tim10-1 ts strain growth, BacTiter-Glo, 24 h | inhibition, % at 20 µM | 330,000 tested, 2.2% active | AID 463190;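 active = inhibition of at least 40%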;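 also: mutant grown at 25 °C; 0% = DMSO wells with yeast and 100% = wells holding no yeast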
PfHsp90 set2: inhibits growth of yeast expressing Plasmodium falciparum Hsp90; S. cerevisiae expressing PfHsp90, BacTiter-Glo ATP, 48 h; yeast lacking PDR1 and PDR3 efflux regulators; 310,000 tested, 0.32% active; inhibition, % at 9.4 µM;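 active = every replicate shows inhibition above about 80%, whatever the replicate mean, limit read from the data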;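 also: 0% = DMSO neutral controls and 100% = 20 µM radicicol positive controls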
VATPase regulator: regulators of yeast V-ATPase proton transport; shares compounds with V-ATPase pHluor; S. cerevisiae pHLuorin cytosolic pH; response, % at 10 µM; 980 tested, 2% active; in the data active = response above about 24%;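 also: plate controls were vehicle wells for no effect and positive control wells for full effect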
* = called active by the depositor; / = no result given. Compounds with a hit are over-represented: about 3.7% of the library has one in this group of screens.

SMILES	TIM10 inh	tim23-1 inh	V-ATPase pHluor	tim10-1 inh	PfHsp90 set2	VATPase regulator
O=C(O)/C(=C\c1ccc2ccccc2c1)c1cccc2ccccc12	28	31	0	23	-22	/
O=C(COC(=O)c1cncc(Br)c1)NC1CCCCC1	-22	1	0	-1	-30	/
C=CCN(c1ccccc1)S(=O)(=O)c1cccc(C(=O)Nc2nnc(SCC)s2)c1	14	13	11*	9	1	-1
CCCCC/C=C/C1=CC(=O)C[C@H](c2ccc(OC)cc2)C1	8	24	-4	28	14	/
COc1ccccc1CN1CC(C(=O)NCCCc2ccc(F)cc2)CCC1=O (stereo not given)	-4	0	13*	-3	-7	0
N#C/C(=C/c1ccc(OCc2ccccc2)cc1)C(=O)NC1CCCCC1	-11	3	-2	17	-8	/
CN1CCC(=NNC(=O)CN(c2cccc([N+](=O)[O-])c2)S(=O)(=O)c2ccccc2)CC1	5	14	-2	9	-23	/
COc1ccc(-c2cccc(C3CC=CC4C3C(=O)N(Cc3ccccc3)C4c3ccc4ccccc4c3)c2)cc1 (stereo not given)	35	31	1	29	/	/
N#CC1=C(N)Oc2n[nH]c(-c3cccs3)c2C1c1ccccc1C(=O)O (stereo not given)	-14	17	0	11	2	/
COc1ccc2c(c1)C(CC(=O)NN)CCC2 (stereo not given)	/	/	13*	/	8	0
O=C(COC(=O)/C=C/c1ccccc1Cl)NC(=O)Cc1ccccc1	17	15	9.9*	31	-10	2
C[C@@H]1CN([C@@H](C)CO)S(=O)(=O)c2ccc(Br)cc2O[C@@H]1CN(C)C(=O)c1ccncc1	/	/	5.2*	/	/	-1
O=C(CCCN1C(=O)/C(=C/c2ccccc2Cl)SC1=S)NNC(=O)c1ccccc1Cl	20	8	10*	21	-5	4
Cn1c(N)c(C(=O)c2ccc(F)cc2F)c(=O)n(C)c1=O	-19	4	8.4*	0	7	0
CCOc1cccc(C(=O)NC(=S)Nc2cccnc2)c1	-9	18	-2	19	-16	/
CCCCC(=O)Nc1ccc(C2C(=O)c3ccccc3C2=O)cc1	-18	15	-5	-5	9	/
COC(=O)N/N=C/c1cn(Cc2ccccc2F)c2ccccc12	25	28	10*	-6	-17	2
O=C1CCC/C(=N\NC(=O)c2ccc(NS(=O)(=O)c3ccc(Br)cc3)cc2)C1	2	4	14*	11	8	-2
COC(=O)[C@H]1C[C@@]2(O)CN(S(=O)(=O)c3ccc(C)cc3)C[C@@]2(OC(=O)NC2CC2)C[C@H]1C(=O)OC	/	/	-1	/	/	/
N=C1c2ccccc2CN1NC(=O)COc1ccc(Cl)cc1	-4	-16	11*	-5	8	1
NC(=O)c1ccccc1OCC(=O)Nc1ccc2c(c1)OCCO2	-5	-2	7.3*	-3	20	0
Cc1ccc(S(=O)(=O)O/N=C2\CCCc3ccccc32)cc1	11	11	12*	18	-10	-2
COc1ccc(Nc2nc(-c3cccnc3)cs2)c(OC)c1	2	15	9.1*	-4	-17	3
Cc1ccc(/C=N/NC(=O)c2nnn(-c3nonc3N)c2CNc2ccccc2)cc1	-10	16	-1	15	2	/
O=C(NCCc1ccccc1)C(=O)N/N=C/c1ccccc1C(F)(F)F	6	23	9.6*	8	-11	-2
CN1CCN(c2nc(-c3cccnc3)nc3ccccc23)CC1	-1	10	0	9	-16	/
CSCCC(NC(=O)c1ccccc1)C(=O)N1CC=C(c2ccccc2)CC1 (stereo not given)	0	20	9.3*	14	-9	0
COc1ccc([C@H]2C[C@H](n3cc(C4CC4)nn3)[C@@H](O)CN2CC2CCCCC2)cc1	/	/	-2	/	/	/
CC(C)c1ccc(CN2CCN(C(=O)CCl)CC2)cc1	/	/	-1	/	-7	/

Compound activity deposited in PubChem by several laboratories.
